Sampled rows, rich in hits. Any-hit rate of the full collection: about 11%.
12-hLO inh = qHTS Assay for Inhibitors of 12-hLO (12-human lipoxygenase); AID 1452, 2008; Polyunsaturated fatty acid lipoxygenase ALOX12 (Homo sapiens), P18054; 0.12% of 150,000 active; purified 12-hLO, xylenol orange hydroperoxide absorbance; Potency, µM (highest dose often 57.1 µM), for inactives: top-dose activity change, negative = inhibition, hits mostly inhibitors; also: potency is read from the fitted curve at half-maximal effect; nearly all actives have a fitted effect of over 55% in size
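Hydroperoxide formation by human 12-lipoxygenase from 40 uM arachidonic acid was followed colorimetrically via ferric-xylenol orange complex, using the 573/405 nm absorbance ratio. Enzyme concentration was 150 nM, with 30 min reaction at room temperature.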
HPGD block = qHTS Assay for Inhibitors of HPGD (15-Hydroxyprostaglandin Dehydrogenase); 15-hydroxyprostaglandin dehydrogenase [NAD(+)] (Homo sapiens), P15428; purified HPGD, NADH fluorescence kinetic, PGE2 substrate; Potency, µM, for the others: top-dose activity change, negative = inhibition, hits mostly inhibitors; 4.3% of 150,000 active; active = well fitted inhibition curve with a large enough effect, not every such curve was filed as active; inconclusive = small, poorly fitted or top-dose-only effect, or another doubt; inactive = no such curve, though single readings can be large or run the other way; also: potency is read from the fitted curve at half-maximal effect
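NADH formation kinetics: reaction with 30 uM PGE2 and 1 mM NAD+ (final), 20 nM enzyme, Tris-HCl pH 8 with Tween 20, after 15 min compound preincubation at room temperature. Fluorescence change, last versus first of five reads.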
IMPase inh = qHTS Assay for Identifying the Cell-Membrane Permeable IMPase Inhibitors. CHO-M1 cells, IP1 accumulation, HTRF TR-FRET ratio. inhibition (IP1 accumulation), % at 46.1 µM. 120,000 tested, under 10 active. AID 901, 2007; active = well fitted curve in the direction sought with a large enough effect in the signal ratio, not every such curve was filed as active; inconclusive = small, poorly fitted or top-dose-only effect, or a change in a side signal; inactive = no such curve, though single readings can be large or run the other way; the % refers to the signal ratio;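 also: cells stimulated with carbachol in lithium chloride buffer; plate controls were DMSO basal wells for no effect and reference inhibitor wells for full effect; higher means more IMPase inhibition seen as more IP1 and lower FRET ratio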
Target sequence (P97697 whole entry, looked up): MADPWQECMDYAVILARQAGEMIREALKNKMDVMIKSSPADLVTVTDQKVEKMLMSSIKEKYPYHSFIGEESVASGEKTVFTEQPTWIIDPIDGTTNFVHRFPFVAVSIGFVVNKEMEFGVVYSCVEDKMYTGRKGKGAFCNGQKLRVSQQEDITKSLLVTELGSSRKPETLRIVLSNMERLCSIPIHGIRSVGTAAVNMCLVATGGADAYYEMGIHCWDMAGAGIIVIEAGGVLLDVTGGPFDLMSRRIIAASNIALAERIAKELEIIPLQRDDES
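Elevated IP1 in lysates lowers TR-FRET signal (665/620 ratio and 620 channel reported). Cells were CHO-M1, given carbachol (50 uM as added) plus 50mM LiCl, pH 7.4, 30 min, 37C; compounds titrated up to 46 uM; AC50 by Hill equation.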
ALDH1A1 block = qHTS Assay for Inhibitors of Aldehyde Dehydrogenase 1 (ALDH1A1); Aldehyde dehydrogenase 1A1 (Homo sapiens), P00352; Purified ALDH1A1, NADH fluorescence, propionaldehyde substrate; Potency, µM (titrated, usually from 75.3 µM), inactives show at the highest dose activity, negative = inhibition, hits mostly inhibitors; 7.3% of 220,000 active; active = well fitted inhibition curve with a large enough effect, not every such curve was filed as active; inconclusive = small, poorly fitted or top-dose-only effect, or another doubt; inactive = no such curve, though single readings can be large or run the other way;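 also: potency is read from the fitted curve at half-maximal effect; plate controls were no enzyme wells and a reference inhibitor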
Target sequence (P00352 whole entry, looked up): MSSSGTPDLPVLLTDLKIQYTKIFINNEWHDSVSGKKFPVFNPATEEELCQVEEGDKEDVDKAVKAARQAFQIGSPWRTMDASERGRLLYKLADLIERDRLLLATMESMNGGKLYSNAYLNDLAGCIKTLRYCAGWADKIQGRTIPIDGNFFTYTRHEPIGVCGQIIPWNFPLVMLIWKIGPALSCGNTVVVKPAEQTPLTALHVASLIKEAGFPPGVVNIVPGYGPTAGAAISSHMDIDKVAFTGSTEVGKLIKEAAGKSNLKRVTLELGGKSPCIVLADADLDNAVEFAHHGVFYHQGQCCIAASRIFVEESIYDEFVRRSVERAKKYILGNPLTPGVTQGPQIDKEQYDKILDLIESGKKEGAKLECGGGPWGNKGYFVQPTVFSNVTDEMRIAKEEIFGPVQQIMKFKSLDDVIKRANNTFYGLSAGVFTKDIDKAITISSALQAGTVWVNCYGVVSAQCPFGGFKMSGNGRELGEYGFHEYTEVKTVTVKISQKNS
PNC inhibitor = High Content Assay for Compounds that inhibit the Assembly of the Perinucleolar Compartment. PC3M PTB-GFP, PNC prevalence imaging, 16 h; active compounds read low. activity change (PNC), negative = inhibition, % at 10 µM. 3.1% of 140,000 active;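 active = readout at or below -70, meaning at least 70% loss of cells showing the perinucleolar compartment, a nuclear body marking cancer cells; inconclusive = readout between -30 and a set limit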;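 also: plate controls were DMSO wells for no effect and camptothecin positive control wells for full effect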
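Read-out is percentage of cells bearing a perinucleolar compartment, from automated 20x imaging of fixed, Hoechst-stained PC3M PTB-GFP cells. Cells were seeded 4 h, then exposed 16 h to compound (23 nl of library stock) in duplicate plates.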
IMPase Li inh = qHTS Assay for Identifying the Cell-Membrane Permeable IMPase Inhibitors: Potentiation with Lithium; AID 1457, 2008; CHO-M1 cells, IP1 TR-FRET (IP-One), carbachol + lithium; 0.35% of 210,000 active; Potency, µM (titrated, usually from 59.4 µM), inactives show at the highest dose activity, negative = IMPase inhibition, usual class: inhibitors;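 also: IP1 builds up when IMPase is blocked and the TR-FRET signal falls; potency is read from the fitted curve at half-maximal effect; plate controls were basal vehicle for no effect and high inhibitor control for full effect; nearly all actives have a fitted effect of over 50% in size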
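Lithium-sensitised IP1 accumulation assay; M1-expressing CHO cells treated 30 min at 37C with compound. Competitive antibody detection by time-resolved FRET followed a 10 min room-temperature lysis step.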
* = called active by the depositor; ? = inconclusive; nt = not tested or not shown; [ ] = dose if it differs, or a comment. Unless noted, calls follow the shape of the dose curve; as a rule, active = well fitted curve in the direction sought with a large enough effect; inconclusive = small, poorly fitted or top-dose-only effect, or another doubt; inactive = no such curve, though single readings can be large; an effect the other way counts as inactive or inconclusive. Unless noted, % is scaled to controls: 0 for no effect and ±100 for the full control effect.

SMILES	12-hLO inh	HPGD block	IMPase inh	ALDH1A1 block	PNC inhibitor	IMPase Li inh
CC(C)C(c1nnnn1Cc1cccs1)N1CCN(c2ccccc2)CC1 (stereo not drawn)	0%	-1%	9	?	-27	0%[38.3 µM]
CNc1nc(-c2ccc3c(c2)CCN3C(=O)c2ccc(F)cc2)cs1	nt	nt	nt	?	nt	11%
C=C1C(=O)O[C@@H]2[C@H]3O[C@]3(C)CCC=C(C)CC[C@@H]12	-1%	-4%	4	20µM*	nt	11%
O=C(c1cc([N+](=O)[O-])ccc1Cl)N1CCN(c2ccccc2)CC1	-1%	-12%	10	?	29	-1%
Cc1cc(C(=O)NCc2ccccc2F)cs1	3%	16µM*	-8	1%	?	6%
COc1ccccc1CNC(=O)CSc1ccc(-c2cccs2)nn1	nt	nt	nt	?	nt	-16%
CCc1cc2cc3c(cc2nc1SCC(=O)Nc1nnc(C)s1)OCCO3	9%	-17%	19[1.84 µM]	7%	?	13µM*
COc1ccc(NC(=O)C2CCC(CNS(=O)(=O)c3cccs3)CC2)cc1OC (stereo not drawn)	nt	nt	11	5µM*	nt	-5%
CCN1CCCc2cc(CN(CCN3CCOCC3)C(=S)Nc3ccc(C)cc3)ccc21	nt	nt	nt	6.3µM*	nt	22%
O=[N+]([O-])c1cc(Br)cc(C=Nc2ccc3c(c2)OCO3)c1O	nt	nt	nt	10µM*	nt	nt
COc1ccccc1NC(=S)NCCc1ccc(Cl)cc1	14µM*	-11%	0	?	74	10%[38.3 µM]
CC(=O)N1CCc2cc(S(=O)(=O)CCC(=O)N3CCN(C(=O)c4ccco4)CC3)ccc21	0%	-10%	-8	32µM*	-18	0%
CC(=O)Nc1ccc(NC(=O)c2ccco2)cc1	0%	-12%	6	-1%	?	18%[38.3 µM]
COc1ccc(C(=O)C(OC(=O)CNC(=O)c2ccco2)c2ccccc2)cc1 (stereo not drawn)	-4%	-9%	1	20µM*	7	-13%[38.3 µM]
CCN(CC)S(=O)(=O)c1ccc(S(=O)(=O)Nc2ccc(C(=O)N3CCCC3)cc2)cc1	-5%	-10%	5	0.63µM*	12	21%[38.3 µM]
COc1cccc([C@@H]2Oc3ccc(Br)cc3C[C@H]2OC(=O)N[C@H](C)C2CCCCC2)c1	nt	-10%	nt	4%	nt	14%
Cc1ccn2c(C(=O)N/N=C\c3cccs3)c(C)nc2c1	1%	-19%	6	?	?	16%
CC(/C=C1\SC(=S)N(CC(=O)N2CCN(c3ccccc3)CC2)C1=O)=C\c1ccccc1	-3%	-7%	nt	?	11	4%
CC(=O)NC(CC(=O)NC12CC3CC(CC(C3)C1)C2)c1ccccc1 (stereo not drawn)	1%	-5%	nt	4%	-24	4%
CC(C)(C)NC[C@H](O)COc1cccc2c1CCC(=O)N2	-1%[25.6 µM]	1%	3[20.6 µM]	1%[20.9 µM]	nt	-2%
O=C(Nc1ccccc1N1CCOCC1)c1cccs1	5%	-12%	-6	-1%	113	11%
O=C(O)CC1S/C(=N\N=C/c2ccccc2)N(c2ccc(O)cc2)C1=O (stereo not drawn)	-1%	nt	-19	1%	?	nt
CCOC(=O)NC[C@H](Cc1ccc(OCCc2nc(-c3ccccc3)oc2C)cc1)N/C(C)=C\C(=O)c1ccc(C(F)(F)F)cc1	-8%	?	nt	?	nt	-1%
COC(=O)c1ccccc1NC(=S)NC(=O)c1ccccc1	?	?	1	?	1	-7%[38.3 µM]
COc1cccc(-c2nc(NCc3cnc(C)cn3)c3ccccc3n2)c1	11%	-10%	nt	6%	nt	14%
SMILES	12-hLO inh	HPGD block	IMPase inh	ALDH1A1 block	PNC inhibitor	IMPase Li inh
Cc1cccc(C(=O)NC(=S)Nc2ccc(Cc3ccncc3)cc2)c1	?	?	7	20µM*	49	17%[38.3 µM]
CN(C(=S)Nc1ccccc1)c1ccccc1	1%	-17%	nt	1%	48	-5%
Cc1ccc(/C=c2/sc3n(c2=O)CCCN=3)o1	-4%	-27%	9	3.5µM*	231	7%
O=C(CSc1nnc(-c2ccc(Cl)cc2)n1Cc1ccco1)Nc1ccc2c(c1)OCCO2	?	25µM*	-1	5µM*	8	5%[38.3 µM]
CCNc1c2c(nc3ccccc13)CC(C)(C)CC2=O	-1%	-5%	10	14µM*	?	23%
COc1ccc2c(CC(=O)NCCN3C(=O)S/C(=C\c4cccnc4)C3=O)coc2c1	nt	nt	nt	22µM*	nt	5%
O=C(c1ccc(NS(=O)(=O)c2ccccc2)cc1)N1CCCC1	-3%	18µM*	3	?	?	29%[38.3 µM]
COc1cccc(Nc2ncc3nc(-c4ccccc4)c(=O)n(C)c3n2)c1	nt	nt	nt	?	nt	-1%
COc1ccc(-c2nn3c(-c4ccccc4C)nnc3c3ccccc23)cc1	nt	nt	-2	nt	nt	nt
COc1ccccc1C(=O)NC(=Nc1nc2ccccc2o1)NC(=O)c1ccccc1OC	3%	-24%	5	-5%	-82*	45%[38.3 µM]
COc1ccc2cc(-c3cc(C(=O)O)c4ccccc4n3)ccc2c1	-5%	?	-13	?	7	10µM*
O=[N+]([O-])c1ccc(/C=N/n2c(-c3cccnc3)n[nH]c2=S)cc1	0%	nt	1	2.8µM*	-13	nt
CCOC(=O)C1(CCCc2ccccc2)CCN(Cc2cn(CC)nc2C)CC1	nt	nt	nt	?	nt	18%
Cc1cccc(C)c1NC(=O)CN(Cc1ccc(Br)cc1)S(=O)(=O)c1ccccc1	nt	nt	1	nt	nt	nt
Cc1cc(S(=O)(=O)Nc2ccc3oc4c(c3c2)CCCC4)ccc1Cl	nt	nt	3	nt	nt	nt

Source: PubChem BioAssay
